# Screening data deposited in PubChem BioAssay by National Center for Advancing Translational Sciences (NCATS).
# An excerpt weighted towards active compounds, which were near 3.7% of everything screened.
# TCR activator – T cell receptor activation; Potency, µM (series often up to 9.22 µM), actives largely listed as activators; primary human leukocytes, anti-CD3, IL-2 HTRF, 48 h; 330,000 tested, under 10 active; AID 504894
#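 Human primary leukocytes + a-CD3 beads + cpd, 48 hr; IL-2 in supernatant by HTRF (ex 320nm / em 665nm). No co-stimulatory signal supplied.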
# VDR inhibitor – vitamin D3 receptor (human) inhibition | VDR-SRC2-3 peptide fluorescence polarization, 2 h | actives 0.93% (n = 400,000) | Potency, µM, actives largely listed as inhibitors
#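 After 23 nl compound addition and a short centrifugation, plates sat for 2 hours at ambient temperature; polarization of fluorescence then indicated loss of VDR binding to peptide SRC2-3.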
# FEN1 inh – human FEN1 inhibition. P39748. Recombinant FEN1 flap cleavage, fluorescence, 15 min. Potency, µM (doses to about 114 µM), actives largely listed as inhibitors. actives 0.35% (n = 390,000). AID 588795; note: nearly all actives have a fitted effect of over 65% in size
# Target sequence (P39748 whole entry, looked up): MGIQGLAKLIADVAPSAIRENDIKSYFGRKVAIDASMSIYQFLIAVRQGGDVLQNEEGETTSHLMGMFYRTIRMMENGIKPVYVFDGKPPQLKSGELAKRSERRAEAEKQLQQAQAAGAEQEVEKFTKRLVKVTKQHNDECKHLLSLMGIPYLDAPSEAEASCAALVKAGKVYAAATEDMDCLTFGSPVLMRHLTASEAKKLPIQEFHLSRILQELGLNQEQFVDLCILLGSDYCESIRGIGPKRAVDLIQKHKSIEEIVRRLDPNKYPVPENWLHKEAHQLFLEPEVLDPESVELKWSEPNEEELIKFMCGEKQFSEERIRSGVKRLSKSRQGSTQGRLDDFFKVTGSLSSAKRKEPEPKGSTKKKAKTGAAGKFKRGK
#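 Read-out was taken twice, immediately and after 15 min, following addition of 50 nM substrate to 10 nM FEN1 that had sat with test compound for 15 min at room temperature. Curves came from a four-parameter Hill model.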
# PLK1 PBD inh – PLK1 (human) polo-box domain binding inhibition. P53350. Plk1 PBD binding of FITC phosphopeptide, fluorescence polarization. AID 720504. Potency, µM, actives largely listed as inhibitors. actives 2.8% (n = 360,000); note: series mostly up to about 57 µM; nearly all actives have a fitted effect of over 65% in size
# PI5P4K alpha inh – inhibitors of human PI5P4K alpha. actives 1.2% (n = 330,000). PI5P4Kalpha enzyme, ADP-Glo luminescence, 60 min; hits give low values. max response, %. AID 652105. P48426; active = max response of -50% or lower; inconclusive = between -30% and -50%; inactive = -30% or higher; note: value at the top dose of about 77 µM
#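 Luminescence from ADP-Glo served as readout of PI5P4Kalpha activity in a qHTS format. Reaction: enzyme, substrate, compound, ATP at 5 microM final, 60 min at RT.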
# WRN inhibitor – inhibitors of human WRN helicase; Q14191; Potency, µM (highest dose often 114 µM), actives largely listed as inhibitors; WRN helicase unwinding, fluorescent forked duplex, kinetic; actives 0.46% (n = 360,000); AID 651768; note: nearly all actives have a fitted effect of over 55% in size
#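 Primary qHTS, 1536-well format. 20 nM WRN + compound, 15 min RT; start with 100 nM forked fluorophore/quencher duplex, 2 mM ATP (final); kinetic read ex 525/em 598 nm.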
# A number is an active result; n = inactive; u = inconclusive; x = no result given; [ ] = remark or other dose. Unless noted, calls come from the whole dose curve; as a rule, active = well fitted curve in the direction sought with a large enough effect; inconclusive = small, poorly fitted or top-dose-only effect, or another doubt; inactive = no such curve, though single readings can be large; an effect the other way counts as inactive or inconclusive.
SMILES,TCR activator,VDR inhibitor,FEN1 inh,PLK1 PBD inh,PI5P4K alpha inh,WRN inhibitor
CC(C)(C)c1cc(CNC2CS(=O)(=O)C[C@@H]2O)cc(C(C)(C)C)c1O (some centres undefined),n,50.1µM,n,u,n,n
CC1(c2ccccc2)CC(C)(C)N2C(=O)C3(C(C#N)=C(N)Oc4cc(O)ccc43)c3cccc1c32 (centres undefined),x,n,u,n,x,n
CC(C)c1ccccc1NC(=O)CCc1nc2ccccc2s1,n,n,n,u,u,n
CSCC[C@H](N)C(=O)N[C@@H](CCCN=C(N)N)C(=O)N[C@@H](CC(C)C)C(=O)N[C@@H](Cc1ccccc1)C(=O)N[C@H](C(=O)O)C(C)C,x,n,x,x,x,x
CCOC(=O)c1c(NC(=O)CSc2nnc(-c3cccnc3)o2)sc(C(C)=O)c1C,x,u,u,12µM,n,n
COc1ccccc1NC(=O)Cn1c(=O)n(CC(=O)NCc2ccccc2Cl)c(=O)c2sccc21,x,n,n,x,x,x
CC(C)(C)NC(=O)CSc1ncnc2c1nnn2Cc1ccccc1Cl,n,u,n,26.7µM,n,n
CC(C)(C)C(=O)Nc1sc2c(c1C(=O)Nc1ccccn1)CCCC2,n,n,n,27µM,n,n
COc1ccc(-c2nc(CS(=O)(=O)CC(=O)NC3CCCCC3C)c(C)o2)cc1 (centres undefined),n,u,n,24µM,n,n
COc1ccc(-c2nc3c4ccccc4n(CC(=O)N4CCN(c5ccccc5F)CC4)c(=O)n3n2)cc1,x,n,n,x,x,x
CCOC(=O)c1cnc2c(C)cc(Cl)cc2c1NCCCN1CCOCC1,n,n,n,n,n,n
O=S(=O)(c1ccc(-c2n[nH]c(=S)o2)cc1)N1CCCCC1,n,n,n,u,-77.4,n
CC1(C)[C@@H]2CC[C@]1(C)[C@@H](OC(=O)CSC#N)C2,x,50µM,x,x,x,x
Cc1ccc(CNC(=O)Cn2ncc3c([nH]c4ccc(C)cc43)c2=O)cc1,x,n,n,x,x,x
CSc1ccc(/C=C2\C=Cc3cc([N+](=O)[O-])ccc32)cc1,x,x,n,x,x,x
O=c1c(-c2ccc(F)c(F)c2)nc2cncnc2n1Cc1ccc(F)cc1,x,n,x,x,x,x
N#C/C(=C/c1ccc(-c2ccc(S(N)(=O)=O)cc2)o1)C(=O)Nc1ccccc1,n,n,n,n,u,n
Cc1ccc(CNC(=O)CCC(=O)Nc2nnc(C(C)C)s2)cc1,n,n,n,n,n,n
CC/C=C\C/C=C\C/C=C\C/C=C\C/C=C\C/C=C\CCC(=O)NCCO,x,n,x,x,x,x
COc1ccccc1OCCC(=O)NCc1ccc2c(c1)OCO2,n,n,n,30µM,u,n
Cc1cc(NC(=O)CSc2ccc(Cl)cc2)no1,x,u,n,5.3µM,x,n
CC[C@H](C)[C@H](NC(=O)[C@H](Cc1ccc(O)cc1)NC(=O)[C@H](Cc1cnc[nH]1)NC(=O)[C@H](CCCNC(=N)N)NC(=O)[C@H](CC(C)C)NC(=O)[C@H](C)NC(=O)[C@H](CO)NC(=O)[C@H](Cc1ccc(O)cc1)NC(=O)[C@H](Cc1ccc(O)cc1)NC(=O)[C@H](CCCNC(=N)N)NC(=O)[C@H](C)NC(=O)[C@H](CC(C)C)NC(=O)[C@H](CC(=O)O)NC(=O)[C@H](CCC(=O)O)NC(=O)[C@H](C)NC(=O)[C@@H]1CCCN1C(=O)[C@H](C)NC(=O)[C@H](CC(=O)O)NC(=O)[C@H](CCC(=O)O)NC(=O)CNC(=O)[C@@H]1CCCN1C(=O)[C@H](CC(N)=O)NC(=O)[C@H](CC(=O)O)NC(=O)[C@@H]1CCCN1C(=O)[C@H](CCCCN)NC(=O)[C@@H](N)CO)C(=O)N[C@@H](CC(N)=O)C(=O)N[C@@H](CC(C)C)C(=O)N[C@H](C(=O)N[C@H](C(=O)N[C@@H](CCCNC(=N)N)C(=O)N[C@@H](CCC(N)=O)C(=O)N[C@@H](CCCNC(=N)N)C(=O)N[C@@H](Cc1ccc(O)cc1)C(N)=O)[C@@H](C)O)[C@@H](C)CC,x,n,x,x,x,x
Cc1ccccc1N1CCN(C(=O)c2ccccc2NC(=O)c2ccccc2C(=O)O)CC1,n,n,n,30µM,n,n
COc1cccc(C(Nc2ccccn2)c2oc(CO)cc(=O)c2O)c1 (centres undefined),n,u,n,21µM,n,n
CCc1ccccc1NC(=O)c1cnn2c(C(F)(F)F)cc(-c3ccc(OC)c(OC)c3)nc12,x,n,n,x,x,x
SMILES,TCR activator,VDR inhibitor,FEN1 inh,PLK1 PBD inh,PI5P4K alpha inh,WRN inhibitor
Cc1cc(-c2n[nH]c(=S)n2/N=C/c2ccc(Cl)c([N+](=O)[O-])c2)n[nH]1,n,n,n,u,n,n
COc1ccc(Oc2ncnc3c2oc2ccccc23)cc1,x,n,n,x,x,x
Cc1cc(C)cc(-n2ccnc2SCC(=O)Nc2cccc3ccccc23)c1,x,n,n,x,x,x
O=C(NNc1cc(Cl)ccc1Cl)C1CCC1,n,u,n,26.7µM,n,n
COc1cc2c(cc1NC(=O)c1ccccc1-c1ccccc1C(=O)O)-c1ccccc1C2,x,x,x,42.3µM,n,n
CC(C(=O)N1CCCC1)N(c1ccc(Cl)cc1)S(C)(=O)=O (centres undefined),x,x,x,n,n,n
O=C1c2ccccc2C(=O)c2[nH]cnc21,n,n,n,n,n,n
CN(/N=C/c1ccccc1O)C(=S)c1ccccc1,n,n,n,n,n,n
O=C(N/N=C/c1ccc(OC(=O)c2ccccc2Cl)cc1)c1ccccn1,n,n,n,n,n,n
COc1ccc(N2CCN(C(=O)c3ccc(N(C)S(=O)(=O)c4ccc(OC)cc4)cc3)CC2)cc1,n,89.1µM,n,13.4µM,u,n
CC1CCC(=O)N(CCOc2ccccc2)CC1 (centres undefined),n,u,n,27µM,n,n
CCCCn1c(NC(=O)c2ccc(Br)o2)c(S(=O)(=O)c2ccccc2)c2nc3ccccc3nc21,n,u,n,25µM,x,n
CC1CCN(CCCCOc2ccc(C(=O)c3ccccc3)cc2)CC1,n,n,n,27µM,n,n
O=C(CN1C(=O)CSC1=O)Nc1ccc2c(c1)OCCO2,n,n,n,n,-55,n
Cc1ccc(C)c(N2CCN(C(=O)CCn3c(=O)c4cccn4c4cccnc43)CC2)c1,x,n,n,x,x,x
O=C(/C=C/c1ccc(O)cc1)c1ccccc1O,x,5.6µM,x,x,x,x
c1ccc2c(c1)ncn2Cc1nnc2sc(-c3ccncc3)nn12,n,n,n,12µM,x,n
O=C(Cc1ccc[nH]c1=O)c1ccc(F)cc1,x,x,n,x,x,x
O=C1NC(=S)SC1=Cc1ccccc1Cl,n,u,n,21.2µM,-79.4,n
COc1ccccc1C(=O)Nc1ccc(-c2nc3cc(C)cc(C)c3o2)cc1,x,89µM,n,x,x,x
Cc1ccc(-c2cn3nc(N4CCCC(C(=O)Nc5ccc(F)cc5)C4)sc3n2)cc1 (centres undefined),x,n,n,x,x,x
CCOc1ccc(NC(=O)CN2C(C(=O)OC)=C(c3ccccc3)c3cc(Cl)ccc3S2(=O)=O)cc1,x,n,n,x,x,x
O=C1N/C(=N/NC(=O)c2cccc3ccccc23)S/C1=C\c1ccccc1OCc1ccccc1,n,n,u,27µM,-55,56µM
O=C1/C(=C/c2cccnc2)Oc2cc(OS(=O)(=O)c3ccccc3)ccc21,n,50µM,n,n,x,n
CCCN(c1ccccc1CC)S(=O)(=O)c1ccc2c(c1)CC(C)N2C(=O)C1CC1 (centres undefined),x,n,n,x,x,x
CS(=O)(=O)Oc1ccc(Br)c2cccnc12,n,n,n,n,n,n
Cc1ccccc1NCc1ccc(O)c2ncccc12,n,u,n,3µM,x,n
O=c1c2cnn(-c3ccc(F)cc3)c2ncn1Cc1cccc(Cl)c1,x,n,n,x,x,x
